# Calls of active or inactive are those of the source.
# Experiments:
# [1] = E. coli DRC41 culture turbidity changes, primary screen, E. coli filamentation inducer project, strain DRC41, OD650, 48 h (AID 1152);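 also: E. coli MC1000 strain DRC41 lacking acrAB efflux pump and sulA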; details: E. coli DRC41 (acrAB sulA), higher = more signal, called active from +8 up or from −8 down
# [2] = small-molecule binders of probe aLefty1, primary screen, biochemical, small-molecule microarray, 635/667 nm fluorescence (AID 1153); details: higher = more signal;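 also: score merges spot fluorescence with signal-to-noise ratio from the scanned slide images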
# [3] = PSAC antagonists in infected red cells, primary screen, cell-based, P. falciparum Indochina, OD700, 1 h (AID 1154); details: P. falciparum Indochina infected RBC osmotic lysis, higher = more signal, called active from +8 up or from −8 down
# [4] = PSAC antagonists in infected red cells, primary screen, cell-based, P. falciparum Indochina, OD700, 2 h (AID 1155);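 also: lysis reports solute entry through the parasite surface anion channel PSAC; channel blockers reduce lysis of infected cells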; details: P. falciparum Indochina infected erythrocytes, osmotic lysis OD700; higher = more signal, called active from +8 up or from −8 down
# [5] = osmotic lysis modulators in infected erythrocytes, primary screen, PSAC antagonist project, cell-based, P. falciparum Indochina, OD700, 3 h (AID 1156); details: higher = more signal, called active from +8 up or from −8 down
# [6] = PSAC antagonists in infected red cells, primary screen, cell-based, P. falciparum Indochina, OD700, 18 h (AID 1157); details: P. falciparum Indochina infected erythrocytes, osmotic lysis OD700, 18 h; higher = more signal, called active from +8 up or from −8 down
# [7] = modulators of S6 phosphorylation in cells, primary screen, cell-based, A549, cytoblot, luminescence, serum-stimulated (AID 1158); details: A549 phospho-S6 cytoblot, 5 h, higher = more signal;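 also: serum-stimulated A549 lung adenocarcinoma cells; signal is phosphorylated S6 detected by cytoblot immunostaining with HRP secondary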
# [8] = molecular target: NADPH oxidase 2 (Homo sapiens) (UniProt P04839); assay: NOX2-dependent H2O2 signal modulators, primary screen, NOX inhibitor project, cell-based, HEK293-NOX2, PMA-stimulated, Amplex Red fluorescence (AID 1159); details: 45 min, higher = more signal, called active from +8 up or from −8 down; also: test concentration not given here
# [9] = molecular target: NADPH oxidase 4 (Homo sapiens) (UniProt Q9NPH5); assay: NOX4-dependent H2O2 signal modulators, primary screen, NOX inhibitor project, cell-based, HEK293-NOX4, tetracycline-induced, Amplex Red fluorescence (AID 1160); details: 45 min, higher = more signal, called active from +8 up or from −8 down
# [10] = molecular target: NADPH oxidase 5 (Homo sapiens) (UniProt Q96PH1); assay: NOX5-dependent H2O2 signal modulators, primary screen, NOX inhibitor project, cell-based, HEK293-NOX5, Amplex Red fluorescence (AID 1161); details: HEK293-NOX5, ionomycin, 45 min, higher = more signal
# [11] = A549 cell viability effects, profiling panel, calcein-AM fluorescence, 48 h, basal (AID 1162); details: higher = more signal; also: test concentration not given here
# [12] = adipocyte viability effects, profiling panel, cell-based, 3T3-L1 adipocytes, calcein-AM fluorescence, 48 h, basal (AID 1163); details: 3T3-L1 adipocytes viability, higher = more signal; also: test concentration not given here
# [13] = HepG2 cell viability effects, profiling panel, calcein-AM fluorescence, 48 h, basal (AID 1164); details: higher = more signal; also: test concentration not given here
# [14] = MM1S cell viability effects, profiling panel, calcein-AM fluorescence, 48 h, basal (AID 1165); details: higher = more signal;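 also: viability of MM1S multiple myeloma cells under basal unstimulated conditions; test concentration not given here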
# [15] = basal RPMI8226 viability, no added stimulus, profiling panel, cell-based, calcein-AM fluorescence, 48 h, PK04 Diversity Set (AID 1166); details: RPMI8226 myeloma viability, higher = more signal;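 also: cells grown under basal conditions without added stimulus; test concentration not given here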
# [16] = basal HepG2 mitochondrial membrane potential changes, profiling panel, cell-based, JC-1 fluorescence, 24 h, 100 nL compound (AID 1167); details: higher = more signal; also: test concentration not given here
# [17] = basal 3T3-L1 adipocyte mitochondrial potential changes, profiling panel, cell-based, JC-1 fluorescence, 3T3-L1 adipocytes, 24 h, 100 nL compound (AID 1168); details: JC-1 mitochondrial fluorescence, higher = more signal, called active from +8 up or from −8 down; also: test concentration not given here
# [18] = basal RPMI8226 mitochondrial membrane potential changes, profiling panel, cell-based, JC-1 fluorescence, 24 h, 100 nL compound (AID 1169); details: RPMI8226 myeloma, JC-1 mitochondrial potential fluorescence, higher = more signal; also: test concentration not given here
# [19] = basal MM1S mitochondrial membrane potential changes, profiling panel, cell-based, JC-1 fluorescence, 24 h, 100 nL compound (AID 1170); details: higher = more signal; also: test concentration not given here
# [20] = A549 lung cancer cell viability effects, profiling panel, resazurin fluorescence, 24 h, PK04 Diversity Set (AID 1171); details: higher = more signal, called active from +8 up or from −8 down; also: test concentration not given here
# Chain of NADPH oxidase 4 (Homo sapiens) (Q9NPH5 whole entry, looked up): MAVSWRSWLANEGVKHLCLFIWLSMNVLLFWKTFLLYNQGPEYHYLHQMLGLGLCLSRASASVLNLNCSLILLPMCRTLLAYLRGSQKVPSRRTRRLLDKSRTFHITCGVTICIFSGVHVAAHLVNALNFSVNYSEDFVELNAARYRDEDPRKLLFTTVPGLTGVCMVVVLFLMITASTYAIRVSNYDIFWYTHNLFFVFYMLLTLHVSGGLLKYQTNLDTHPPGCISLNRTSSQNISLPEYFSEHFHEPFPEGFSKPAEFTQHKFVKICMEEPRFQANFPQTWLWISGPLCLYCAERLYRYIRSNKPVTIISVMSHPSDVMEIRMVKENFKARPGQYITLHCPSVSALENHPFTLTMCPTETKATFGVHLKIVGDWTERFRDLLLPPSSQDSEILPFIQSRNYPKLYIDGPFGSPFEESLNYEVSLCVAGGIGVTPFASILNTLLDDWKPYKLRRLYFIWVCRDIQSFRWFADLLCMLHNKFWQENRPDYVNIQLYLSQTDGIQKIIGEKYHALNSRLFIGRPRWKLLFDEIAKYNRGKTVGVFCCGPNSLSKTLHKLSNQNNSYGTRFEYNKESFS
# Chain of NADPH oxidase 5 (Homo sapiens) (Q96PH1 whole entry, looked up): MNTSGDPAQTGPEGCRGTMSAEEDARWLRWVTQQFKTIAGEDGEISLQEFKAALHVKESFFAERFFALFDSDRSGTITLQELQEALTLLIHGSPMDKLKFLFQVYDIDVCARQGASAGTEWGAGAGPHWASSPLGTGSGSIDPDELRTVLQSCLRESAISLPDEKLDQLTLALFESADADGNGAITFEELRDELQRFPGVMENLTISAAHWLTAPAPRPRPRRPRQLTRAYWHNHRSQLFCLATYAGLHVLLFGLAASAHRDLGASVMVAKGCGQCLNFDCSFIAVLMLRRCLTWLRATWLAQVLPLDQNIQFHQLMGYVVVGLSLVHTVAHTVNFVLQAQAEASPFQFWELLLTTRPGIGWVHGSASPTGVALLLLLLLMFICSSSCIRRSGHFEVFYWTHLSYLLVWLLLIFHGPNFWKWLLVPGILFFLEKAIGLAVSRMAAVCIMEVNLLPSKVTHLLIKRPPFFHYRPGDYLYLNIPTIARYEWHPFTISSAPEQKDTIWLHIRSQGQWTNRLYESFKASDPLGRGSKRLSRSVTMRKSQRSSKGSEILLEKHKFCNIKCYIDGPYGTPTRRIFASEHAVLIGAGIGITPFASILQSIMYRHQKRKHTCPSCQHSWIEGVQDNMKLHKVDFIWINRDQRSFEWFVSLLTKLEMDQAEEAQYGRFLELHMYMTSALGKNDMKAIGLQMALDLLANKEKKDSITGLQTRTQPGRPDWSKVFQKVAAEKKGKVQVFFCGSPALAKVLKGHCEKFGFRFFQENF
# Chain of NADPH oxidase 2 (Homo sapiens) (P04839 whole entry, looked up): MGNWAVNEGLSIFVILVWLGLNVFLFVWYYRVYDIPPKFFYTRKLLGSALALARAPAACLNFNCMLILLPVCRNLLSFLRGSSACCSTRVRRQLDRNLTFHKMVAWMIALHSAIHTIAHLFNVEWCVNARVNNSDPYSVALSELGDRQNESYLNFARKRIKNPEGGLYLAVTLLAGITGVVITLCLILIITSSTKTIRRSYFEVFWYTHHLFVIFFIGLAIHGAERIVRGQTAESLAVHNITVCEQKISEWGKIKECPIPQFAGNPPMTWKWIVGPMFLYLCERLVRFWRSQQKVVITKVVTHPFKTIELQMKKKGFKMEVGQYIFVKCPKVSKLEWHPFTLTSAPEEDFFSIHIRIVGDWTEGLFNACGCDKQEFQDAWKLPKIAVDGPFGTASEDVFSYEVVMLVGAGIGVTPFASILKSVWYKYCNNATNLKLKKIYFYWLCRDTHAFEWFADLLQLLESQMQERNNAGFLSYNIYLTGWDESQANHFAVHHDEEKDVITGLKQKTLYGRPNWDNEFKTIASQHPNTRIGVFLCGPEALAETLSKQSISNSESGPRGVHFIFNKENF
Compound,z-score [1],composite z-score [2],z-score [3],z-score [4],z-score [5],z-score [6],z-score [7],z-score [8],z-score [9],z-score [10],z-score [11],z-score [12],z-score [13],z-score [14],z-score [15],z-score [16],z-score [17],z-score [18],z-score [19],z-score [20]
O=C1O[C@@H](c2ccccc2)[C@@H](c2ccccc2)N2[C@@H](c3ccc(OCCO)cc3)[C@]3(C(=O)Nc4ccccc43)[C@@H](C(=O)N3CCN(c4ncccn4)CC3)[C@H]12,0.777 (inactive),-0.0347,17.4 (active),3.91 (inactive),2.06 (inactive),1.28 (inactive),-0.183,1.09 (inactive),0.368 (inactive),1,-0.47,-0.888,0.834,-0.138,0.229,-0.679,0.339 (inactive),-0.842,-0.779,0.42 (inactive)
COCCCNC(=O)[C@@]1(Sc2ccc(C)cc2)CC(=O)N(Cc2ccccc2)[C@@H]1c1ccc(CO)cc1I,0.613 (inactive),0.337,4.55 (inactive),0.831 (inactive),0.533 (inactive),0.377 (inactive),0.505,1.26 (inactive),-0.666 (inactive),1.26,1.17,0.422,0.264,-2.37,-1.94,0.735,-0.253 (inactive),-0.617,-1.47,0.491 (inactive)
CCOC(=O)CCN1C(=O)[C@H]2[C@H]3[C@H](O)[C@H](O)CC(=NOC[C@@H](O)COCc4ccco4)[C@H]3CC[C@H]2C1=O,-0.923 (inactive),-0.101,0.73 (inactive),-1.31 (inactive),0.318 (inactive),-2.76 (inactive),0.141,-0.343 (inactive),0.0781 (inactive),-0.498,-1.43,0.8,-0.524,-2.09,-2.29,-0.803,-0.433 (inactive),-0.126,-0.612,-0.383 (inactive)
CC(CCN1CCc2nc(-c3ccccc3)c(-c3ccccc3)cc2C1)=NOC[C@@H](C)[C@H](OCc1ccccc1)C(C)C,-0.268 (inactive),-0.0464,1.43 (inactive),1.03 (inactive),1.21 (inactive),0.637 (inactive),0.116,0.837 (inactive),-1.74 (inactive),-0.578,0.474,0.503,0.488,-0.637,-1.89,1.76,-0.479 (inactive),0.161,-0.38,-0.611 (inactive)
CC(=O)O[C@H]1C2=C(C(=O)[C@@H]3O[C@@H]31)[C@H]1C(C)O[C@@H]2[C@@]23C(=O)[C@@H]4O[C@@H]4[C@@H](O)C2=CO[C@H](C)[C@@H]13 (stereo not given in full),-0.0954 (inactive),-0.191,-0.0129 (inactive),-0.215 (inactive),-0.0291 (inactive),-0.12 (inactive),-0.56,0.735 (inactive),0.358 (inactive),-0.388,-0.192,-0.392,-1.54,-3,-2.64,-1.92,-0.78 (inactive),0.151,-1.05,0.4 (inactive)
Cc1ccc(S[C@]2(C(=O)O)CC(=O)N(Cc3ccccc3)[C@@H]2c2ccc(CO)cc2I)cc1,-0.308 (inactive),0.157,13.9 (active),2.07 (inactive),1.47 (inactive),0.842 (inactive),-0.31,1.71 (inactive),-2.26 (inactive),0.38,0.282,0.181,0.0583,-2.82,-2.03,-0.862,-0.486 (inactive),-0.551,-0.967,0.682 (inactive)
Cn1cccc1C(O)C1C=CC2C(=O)NC(=O)C2N1Nc1ccccn1 (stereo not given),-1.07 (inactive),-0.289,2.33 (inactive),2.41 (inactive),0.801 (inactive),1.49 (inactive),-1.14,-2.54 (inactive),-4.94 (inactive),-5.28,-1.77,-0.0273,-2.88,-1.99,-3.88,-4.01,1.73 (inactive),-1.11,-1.88,-1.14 (inactive)
C#C[C@@H]1Oc2ccccc2S(=O)(=O)N2CCC[C@H]12,-1.16 (inactive),0.149,0.217 (inactive),0.676 (inactive),-0.0722 (inactive),0.107 (inactive),-0.222,0.0921 (inactive),-1.48 (inactive),-0.194,-0.244,-0.0897,-0.48,0.0671,-1.71,-0.998,0.121 (inactive),0.51,0.193,-0.884 (inactive)
COC(=O)[C@H](C)NC(=O)CCC1CC(OC(=O)NCc2cccc3ccccc23)CC2(CCCC(COC(=O)NCC3CCCCC3)O2)O1 (stereo not given in full),-0.484 (inactive),-0.325,0.994 (inactive),-0.35 (inactive),-0.555 (inactive),0.125 (inactive),-0.444,0.17 (inactive),0.236 (inactive),0.469,-0.332,-0.687,0.385,-0.875,0.913,1.38,-0.477 (inactive),-0.188,-0.652,0.458 (inactive)
COCCOC(=O)N1C(=O)[C@@]2(c3cc(C#Cc4ccc(OC)cc4)ccc31)[C@H](c1ccc(O)cc1)N1[C@H](c3ccccc3)[C@H](c3ccccc3)OC(=O)[C@H]1[C@@H]2C(N)=O,0.0372 (inactive),-0.303,6.02 (inactive),1.5 (inactive),-0.407 (inactive),0.954 (inactive),-0.0604,0.782 (inactive),0.689 (inactive),0.305,-0.64,0.38,-0.531,-2.08,-3.7,-1.74,0.563 (inactive),-0.896,-0.721,-1.51 (inactive)
CC1CC/C=C\[C@H]2OC34C=CCN(Cn5nnc6ccccc65)C(=O)[C@H]3N(CCO)C(=O)[C@@H]4C2C(=O)O1 (stereo not given in full),2.49 (inactive),-0.155,2.87 (inactive),0.218 (inactive),-1.23 (inactive),-0.752 (inactive),1.03,1.44 (inactive),0.285 (inactive),2.67,-0.338,1.11,-0.447,0.0362,0.134,-0.153,-0.798 (inactive),0.691,0.206,0.676 (inactive)
O=C1C2C=CC(C(O)c3ccc([N+](=O)[O-])cc3)N(Nc3ccc([N+](=O)[O-])cc3)C2C(=O)N1c1ccccc1 (stereo not given),-1.39 (inactive),0.446,12.9 (active),1.96 (inactive),0.958 (inactive),1.02 (inactive),-0.922,-1.24 (inactive),-2.87 (inactive),-2.36,-0.682,-1.1,0.0069,-0.0432,-1.81,-2.27,-2.73 (inactive),-1.01,-1.48,-0.402 (inactive)
COCCNC(=O)OCC1CCCC2(CC(OC(=O)NCCc3ccc(F)cc3)CC(CCC(=O)N[C@@H](C)C(=O)OC)O2)O1 (stereo not given in full),0.622 (inactive),0.0547,-0.577 (inactive),-0.61 (inactive),0.958 (inactive),0.565 (inactive),0.672,0.769 (inactive),0.948 (inactive),0.232,1.26,-0.144,0.0479,-0.491,0.253,-0.198,0.836 (inactive),-0.156,-1,1.06 (inactive)
CS(=O)(=O)CCOC(=O)C1=CC(CCCO)=CC(c2cccs2)N(Cc2cccc(OC(F)(F)F)c2)C=C1C(=O)OCCS(C)(=O)=O (stereo not given),-0.697 (inactive),0.217,6.83 (inactive),1.56 (inactive),0.813 (inactive),0.969 (inactive),-0.0175,-0.895 (inactive),-1.15 (inactive),-2.09,0.0985,0.783,0.464,-3.28,-3.74,0.423,-0.268 (inactive),-0.662,-1,-0.284 (inactive)
O=C1[C@H]2[C@H]3[C@H](O)[C@H](O)CC(=NOC[C@@H](O)COCc4ccco4)[C@H]3CC[C@H]2C(=O)N1Cc1ccc2c(c1)OCO2,0.198 (inactive),-0.147,8.99 (active),1.02 (inactive),0.107 (inactive),0.229 (inactive),-0.552,-0.377 (inactive),0.718 (inactive),0.00627,-0.259,-0.672,-1.05,-0.642,-0.334,-0.41,-0.339 (inactive),-0.149,-0.635,-0.138 (inactive)
CCOC(=O)CCN1C(=O)[C@H]2[C@H]3[C@H](O)C=CC(=O)[C@@H]3CC[C@H]2C1=O,-0.221 (inactive),0.0479,-0.0882 (inactive),0.501 (inactive),-0.233 (inactive),0.352 (inactive),0.146,1.22 (inactive),0.463 (inactive),-0.244,0.0872,0.0636,0.338,-0.921,0.586,0.0469,0.53 (inactive),0.203,0.176,0.289 (inactive)
COc1ccc(OC[C@H]2Cc3c(-c4ccccc4)nc4c(c3CO2)CN(CCOc2ccccc2)CC4)cc1,0.481 (inactive),-0.0141,15.4 (active),0.946 (inactive),0.661 (inactive),-0.718 (inactive),1.76,-0.0596 (inactive),-1.68 (inactive),-1.04,0.823,1.04,0.562,-2.69,-1.81,3.51,0.367 (inactive),-0.177,0.656,-0.634 (inactive)
COC(=O)[C@@H]1N=C(c2ccc(OCCCO)cc2)O[C@@H]1c1ccccc1N=[N+]=[N-],0.666 (inactive),0.309,29.3 (active),25.8 (active),1.88 (inactive),5.77 (inactive),1.24,-1.24 (inactive),-0.0584 (inactive),-2.26,0.377,0.557,0.134,-1.58,-1.56,-0.682,0.761 (inactive),-0.287,-0.218,0.4 (inactive)

# From PubChem BioAssay
